Screens from PubChem.
Only some compounds are listed: those with a hit (about 1.6% of all), similar ones and a draw of the others.
PERK inh – blocks human PERK kinase | Q9NZJ5 | CHO PERK-DD fusion, SEAP luminescence translation reporter | inhibition, % at 5.6 µM | 220,000 tested, 0.17% active;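 active means inhibition above the mean inhibition of all tested compounds plus 3 SD, set separately per screening campaign, cut at about 2.9% in these data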;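 further: PERK kinase domain activated by AP20187 dimerizer at 100 nM; 0% = DMSO with dimerizer and 100% = rapamycin at 8.4 µM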
eIF4H FP inh – inhibitors of RNA binding by human eIF4H. 290,000 tested, 0.94% active. eIF4H fluorescence polarization binding assay. inhibition, % at 35 µM. Q15056;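 further: calls also rest on retests at 20 µM and on dose response follow-up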
PABP polyA inh – PABP-poly(A) binding inhibition; P11940; PABP-poly(A) RNA binding, fluorescence polarization; inhibition, % at 35 µM; 290,000 tested, 1% active; AID 2014;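 further: calls also rest on retests at 20 µM and on dose response follow-up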
MLLE-PAM2 inh – blocks PAM2 peptide binding to the PABP1 MLLE domain. P11940. GST-MLLE / FITC-PAM2 fluorescence polarization. inhibition, % at 20 µM. 360,000 tested, 0.36% active. AID 588489; in the data active means inhibition above about 35%, passing the limit was not always enough;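 further: plate controls were DMSO wells with GST-MLLE for no effect and wells lacking GST-MLLE protein for full effect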
eIF4E-4G inh – eIF4E/eIF4G interaction inhibition in translation initiation; P63073+Q04637; TR-FRET eIF4E-eIF4GI(517-606) binding, 2 h; inhibition, % at 21.7 µM; 220,000 tested, 0.37% active;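 active means inhibition above about 30%, limit read from the data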;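 further: 0% = full FRET control wells and 100% = background wells lacking eIF4GI fragment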
Active calls of the source: *; ? = inconclusive; · = not tested or not shown; + = active, no number; [ ] = remark or other dose. Unless noted, how the calls were made is not given here.

SMILES	PERK inh	eIF4H FP inh	PABP polyA inh	MLLE-PAM2 inh	eIF4E-4G inh
CCOC(=O)CC(=O)CSc1nc(-c2cccnc2)ccc1C#N	2.0	68.6*	77.3*	2.6	2.0
Cc1ccc2nc(CSc3nnc(Nc4ccccc4F)s3)cc(=O)n2c1	-0.4	69.7*	+	-8.4	-0.3
N#Cc1ccc(OCC(=O)Nc2ccccc2NS(=O)(=O)c2cccs2)cc1	-0.1	53.1*	+	-4.0	-6.9
Cc1cc(C)c2nc(-c3ccccn3)cc(C(=O)n3cccn3)c2c1	0.3	24.7	61.0*	-3.9	4.9
CC1=C/C(=C/N(C)c2ccccc2)C(=O)S1	0.6	51.8*	66.6*	39.2	22.8
Cc1ccc(/C=C2\SC(=S)N(c3c(C)n(C)n(-c4ccccc4)c3=O)C2=O)cc1	0.6	2.7	-2.1	47.2*	8.5
COc1ccccc1Cn1c(-c2ccco2)nc2nc3ccccc3nc21	-0.7	·	·	-32.8	·
O=C(CN1CCN(c2ccc(O)cc2)CC1)N1CCc2ccccc21	·	-1.3	5.4	8.2	·
CSc1nc2oc3c(c2c2nncn12)CC(C)(C)SC3	-1.0	32.0	25.2	44.7*	6.7
O=C1SC(c2ccccc2)=N/C1=C/c1ccco1	1.5	50.5*	17.5*	1.3	-1.8
Cc1ccc(CN(c2ccc(C(=O)N3CCOCC3)cc2)S(C)(=O)=O)cc1	-1.2	-6.6	-6.5	4.1	4.4
COC(=O)c1[nH]c2ccc(Br)cc2c1NC(=O)CN1CCN(C2CCCCC2)CC1	-1.6	-11.6	51.3*	-112.1	-3.2
COc1ccc(C(C)(C)C)cc1NC(=S)NCCN1CCOCC1	0.6	-1.7	57.3*	5.3	-2.1
COc1cc([C@@H]2[C@H]3CNCC=C3C(C#N)=C(N)C2(C#N)C#N)ccc1OC(C)C	-0.6	73.3*	90.7*	-53.0	-3.2
COc1ccc(Nc2nnc(SCc3cc(=O)n4ccsc4n3)s2)cc1	0.5	74.7*	31.2*	6.9	-7.0
Cc1ccc(S(=O)(=O)/N=C2/NC(=O)/C(=C/c3cc([N+](=O)[O-])ccc3O)S2)cc1	·	19.2	11.6	-99.8	·
O=C(Nc1ccc(F)cc1F)c1noc2c1CCC2	0.7	85.0*	44.6*	13.5	16.3
O=C(CN1C(=O)C2C3CC(C(Br)C3Br)C2C1=O)OCC(=O)c1cccc([N+](=O)[O-])c1 (stereo unspecified)	1.0	0.2	-0.8	0.5	0.7
COc1cc(OC)cc(C(=O)OCC(=O)Nc2nnc(-c3ccccc3)o2)c1	·	·	·	7.9	·
Cc1ccc(N2C(=O)CC(Sc3ccccc3C(=O)O)C2=O)cc1 (stereo unspecified)	0.8	1.1	-4.2	50.0*	4.1
COc1cc(OC)cc(C(=O)NC(=S)Nc2ccc3c4c(cccc24)CC3)c1	-0.1	7.9	-1.4	20.4	-12.3
O=C(N/N=C/C=C/c1ccco1)c1cnccn1	1.1	74.0	44.9	14.5	-2.0
CCn1c(C)nc2cc(C(N)=O)ccc21	0.0	98.9*	66.9*	-3.0	-9.6
CCN(CC(=O)Nc1ccc2c(c1)OCCO2)C(=O)/C=C/c1ccc(OC)cc1OC	·	17.6	48.4	-4.5	·
Cc1cc(N2C(=O)C(O)=C(C(=O)c3ccco3)C2c2cccc(O)c2)no1 (stereo unspecified)	·	-1.1	20.6	17.1	·
SMILES	PERK inh	eIF4H FP inh	PABP polyA inh	MLLE-PAM2 inh	eIF4E-4G inh
Cc1ccc(NC(=O)c2cc(S(=O)(=O)N3CCCCC3)ccc2N2CCOCC2)cc1	·	·	·	1.9	·
COc1ccc(C(=O)NC2=NCCS2)cc1	·	-4.2	-2.7	4.7	·
NNc1nnc2c3cc(F)ccc3n(CCc3ccccc3)c2n1	·	-2.8	-3.7	-6.2	·
CCn1c(SCc2ccccc2Cl)nc2nc3c(cc2c1=O)CCCC3	0.3	+	60.1*	-9.2	3.8
CCCCCCn1cc(C(=O)O)c(=O)c2cc(F)c(N3CCN(C(=O)OCC)CC3)cc21	·	3.4	-6.7	-6.1	·
O=C(NCC1CC1)c1cc([N+](=O)[O-])cc([N+](=O)[O-])c1	·	-3.6	-1.1	-6.7	·
COc1ccccc1NC(=O)c1sc2nc(Cc3ccccc3)cc(C(F)(F)F)c2c1N	-0.1	65.3*	113.3*	-3.4	-28.0
N#CC1=C(N)N=C(SCc2cccc3ccccc23)C(C(N)=O)C12CCCCC2 (stereo unspecified)	0.3	-8.0	3.1	40.5*	0.2
Cc1ccc([N+](=O)[O-])cc1-c1ccc2cccc(C)c2n1	1.5	3.8	2.7	-1.1	70.8*[fluorescence artefact?]
CCOC(=O)N1CCC2(CC1)C(C#N)=C(N)Oc1c2c(C)nn1-c1cccc(Cl)c1	1.0	71.4*	71.7*	14.0	3.9
CCCc1cc(=O)oc2c(CN3CCCC3)c(O)c(Cl)cc12	0.3	108.0*	116.3*	31.8	·
COc1ccc([N+](=O)[O-])cc1/C=N/NC(=O)CNC(=O)C(c1ccccc1)c1ccccc1	-0.2	83.8*	+	-2.8	-4.5
CCCn1cc(CN2CCC(C(=O)Nc3cccc(-c4cscn4)c3)CC2)c(C)n1	·	-5.8	6.7	2.9	·
S=c1[nH]nc(-c2n[nH]c3c2CCC3)n1/N=C/C=C/c1ccco1	1.7	90.0*	67.6*	-6.5	0.9
COC(=O)CC(NC(=O)C1CC1)c1ccc2c(c1)OCO2 (stereo unspecified)	1.7	4.4	7.1	13.2	-3.6
O=C(Nc1ccc2oc(-c3ccccc3F)nc2c1)c1ncn[nH]1	0.3	24.4	-4.4	-6.9	-10.8
CCOc1cnn(-c2ccccc2)c(=O)c1Cl	·	-4.3	-1.0	12.0	·
C#CCN(C(=O)Nc1ccccc1)c1ccccc1	1.1	3.2*	58.6*	8.4	14.5
COc1ccccc1CNC(=O)Cn1nnc(-c2ccncc2)n1	1.2	-5.7	3.3	-2.6	-9.4
Cc1oc(C(=O)Nc2ccc(C(=O)O)cc2)cc1COc1ccccc1	0.9	6.7	25.0	0.3	-6.5
CCCn1cnc2c(=S)nc(N)[nH]c21	3.4*	-0.9	2.6	6.4	-0.5
Cc1c(C(=O)N/N=C/C(C)C)[nH]c2ccc([N+](=O)[O-])cc12	1.3	-1.2	4.2	-7.0	0.1
O=C(Nc1nc(-c2ccncc2)cs1)c1ccco1	1.0	83.8*	47.8	-16.9	-14.7
Cc1nonc1NC(=O)CSc1nc(C23CC4CC(CC(C4)C2)C3)nc2ccccc12	-0.2	-13.9	9.0	0.5	-9.3
CC(=O)Nc1ccc(C(=O)OCC(=O)N(C)C2CCCCC2)cc1	-1.2	+	77.5	2.5	1.0
N#Cc1c(Cl)c(Cl)c2nnc(-c3ccc(Br)cc3)n2c1Cl	0.1	26.8	21.7	·	36.1*[fluorescence artefact?]
Cc1ccc(C)c(C(=O)CN2C(=O)C(=O)N(C3CCCC3)C2=O)c1	·	·	·	0.8	·
C=CCn1c(SCC(=O)N2CCOCC2)nc2scc(-c3ccco3)c2c1=O	-0.1	65.9*	66.6*	-8.4	-1.0
Cc1cc[n+](CC(=O)c2ccc(NC(=O)c3ccccc3)cc2)cc1	0.5	1.9	-6.8	16.4	7.3
C/C=C/C(=O)OCC(=O)Nc1cc(OC)c([N+](=O)[O-])cc1C	-0.6	0.2	1.7	-4.0	1.0
